Source: PubChem (National Center for Advancing Translational Sciences (NCATS))
Rows were chosen to be rich in hits. Some 9.3% of all compounds tested hit in one or more screens of this group.
SMN2 splice enh – qHTS Assay for Enhancers of SMN2 Splice Variant Expression. Potency, µM (titrated, usually from 46.1 µM), for the others: at the highest dose activity change, positive = activation, most hits filed as activators. AID 1458, 2008. hit rate 2.8% among 210,000. HEK293 SMN2-luciferase splicing reporter, luminescence, 30-36 h; also: % of control where 0% means no effect; nearly all actives have a fitted effect of over 55% in size
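HEK293 cells carry an SMN2 minigene-luciferase reporter in which exon 7 inclusion puts luciferase in frame. Cells were seeded at 2000 cells/well, attached for 10-12 hours, then exposed to compounds for 30-36 hours at 37C before ONE-Glo luminescence.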
ELG1 genotoxic – qHTS screen for small molecules that induce genotoxicity in human embryonic kidney (HEK293T) cells expressing luciferase-tagged ELG1. HEK293T ELG1-luciferase reporter, luminescence, 16 h. AID 504466, 2011. hit rate 1.3% among 330,000. Potency, µM (doses to about 46 µM), without a hit: at the top dose activity change, positive = activation, actives largely listed as activators; also: % of control where 0% means no effect; nearly all actives have a fitted effect of over 60% in size
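Reporter readout depends on ELG1 protein level, which increases with genetic stress. After 16 hr compound exposure at 37 °C, luciferase activity was quantified using ONE-Glo.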
ELG1 repair inh – qHTS screen for small molecules that inhibit ELG1-dependent DNA repair in human embryonic kidney (HEK293T) cells expressing luciferase-tagged ELG1; HEK293T ELG1-luciferase reporter, luminescence, 16 h; DNA damage induced by 5-fluorouridine; Potency, µM (titrated, usually from 46.1 µM), without a hit: at the top dose activity change, negative = inhibition, most hits filed as inhibitors; hit rate 2.3% among 330,000; also: % is scaled to controls: 0 for no effect and ±100 for the full control effect; nearly all actives have a fitted effect of over 55% in size
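5-Fluorouridine DNA damage + compound/DMSO, 2,000 cells/well, 16 h, 37 °C/5% CO2. ONE-Glo, 30 min RT, luminescence. Readout = decrease in reporter signal.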
NPC1 prom act – qHTS Assay for NPC1 Promoter Activators; Huh7 NPC1 promoter luciferase reporter, 24 h; AID 485313, 2010; hit rate 2.4% among 320,000; Potency, µM (top dose mostly 9.22 µM), for inactives: at the highest dose activation, most hits filed as activators; also: % of control where 0% means no effect; nearly all actives have a fitted effect of over 60% in size
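Huh7 reporter cells (NPC1 promoter driving luciferase) are dosed with compound for 24 h at 37 °C, 5% CO2; luciferase detection reagent is then added and luminescence measured after 10 min at ambient temperature.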
FLuc modulator – qHTS profiling assay for firefly luciferase inhibitor/activator using purifed enzyme and Km concentrations of substrates (counterscreen for miR-21 project). Potency, µM (doses to about 57.5 µM), for inactives: top-dose activity change, negative = inhibition, usual class: inhibitors. hit rate 6.9% among 360,000. AID 588342, 2011. purified FLuc, Km substrates, luminescence inhibition;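 also: plate controls were vehicle for no effect and reference inhibitor for full effect; nearly all actives have a fitted effect of over 55% in size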
Target sequence (P08659 whole entry, looked up): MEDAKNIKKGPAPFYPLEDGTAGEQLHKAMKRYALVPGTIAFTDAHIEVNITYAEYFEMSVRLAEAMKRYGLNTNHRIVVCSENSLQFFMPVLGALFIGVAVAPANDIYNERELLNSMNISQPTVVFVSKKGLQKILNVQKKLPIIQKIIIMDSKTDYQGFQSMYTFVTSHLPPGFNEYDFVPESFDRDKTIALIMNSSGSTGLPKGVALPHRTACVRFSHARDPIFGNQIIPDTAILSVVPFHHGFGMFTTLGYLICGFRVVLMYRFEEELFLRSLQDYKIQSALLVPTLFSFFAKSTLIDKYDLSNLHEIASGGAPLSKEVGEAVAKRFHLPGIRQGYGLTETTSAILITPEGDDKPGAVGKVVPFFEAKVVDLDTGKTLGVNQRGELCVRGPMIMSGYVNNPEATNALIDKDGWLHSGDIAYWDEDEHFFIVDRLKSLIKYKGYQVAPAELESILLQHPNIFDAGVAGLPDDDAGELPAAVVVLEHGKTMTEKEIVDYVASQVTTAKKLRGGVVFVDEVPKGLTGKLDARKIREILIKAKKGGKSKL
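Biochemical qHTS of compounds, final roughly 60 µM downward over six points, against 10 nM purified firefly luciferase using Km concentrations of substrates (10 uM D-luciferin, 10 uM ATP) in Tris acetate pH 7.5 buffer; luminescence output.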
Rab9 promoter act – qHTS Assay for Rab9 Promoter Activators; Huh7 Rab9 promoter-luciferase reporter, luminescence, 24 h; Potency, µM (highest dose often 9.22 µM), without a hit: at the top dose activation, negative = inhibition, actives largely listed as activators; hit rate 2.8% among 320,000; also: % of control where 0% means no effect; nearly all actives have a fitted effect of over 60% in size
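Cells were plated at 1500 per well in reduced-serum medium with 10% FBS and left 2 h. Compound in DMSO was then added for 24 h at 37 °C. Reporter signal was read by luminescence after 10 min with luciferase detection reagent.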
Starred values were filed as active, the others as inactive; ? = inconclusive; . = no result given. Calls follow the shape of the dose curve; as a rule, active = well fitted curve in the direction sought with a large enough effect; inconclusive = small, poorly fitted or top-dose-only effect, or another doubt; inactive = no such curve, though single readings can be large; an effect the other way counts as inactive or inconclusive. Potency is read from the fitted curve at half-maximal effect.

SMILES	SMN2 splice enh	ELG1 genotoxic	ELG1 repair inh	NPC1 prom act	FLuc modulator	Rab9 promoter act
O=C(Nc1nc(-c2cc3ccccc3oc2=O)cs1)c1ccco1	6%	3%	-9%	30%	?	16%
Cc1cc(C(=O)COC(=O)c2ccccc2Br)c(C)n1CC1CCCO1 (stereo not given)	.	?	?	-30%	0.11µM*	-34%
CC(=O)c1ccc(-n2cc(-c3ccc(C(C)(C)C)cc3)[n+]3c2SCCC3)cc1	-9%	-17%	7.3µM*	5%	1%	-6%
CCCCCc1ccc(-c2ccc(C(=O)Oc3ccc(C(=O)OC)cc3)cc2)nc1	-46%	.	.	.	12µM*	.
COc1ccc(-n2c(O)c(/C=C3\C=Nc4ccccc43)c(=O)[nH]c2=O)cc1	.	-1%	-2%	8%	2%	6%
O=C(Nc1cccc(-c2nc3ncccc3o2)c1)c1sc2ccccc2c1Cl	-5%	-1%	15%	?	1.3µM*	?
Cc1ccc(C(=O)Nc2cccc(NC(=O)c3ccc(C)c([N+](=O)[O-])c3)n2)cc1[N+](=O)[O-]	.	-1%	?	-5%	-19%	-2%
Brc1cnc(N2CCCCC2)nc1N1CCOCC1	-12%	-1%	3%	-1%	1%	-3%
O=C(CSCc1ccc(F)cc1)Nc1ccc(N2CCOCC2)cc1N1CCOCC1	.	3%	?	-1%	9%	-12%
O=C(Nc1ccc(C(=O)N2CCC(O)(c3ccc(Cl)c(C(F)(F)F)c3)CC2)cc1)c1ccc(Br)o1	.	-6%	?	-9%	1%	-7%
COc1ccc(C(=O)Nc2cc(C(=O)O)cc(C(=O)O)c2)cc1Cl	3%	-4%	-8%	-6%	-1%	-9%
O=C(CSc1nc(-c2ccccc2)cs1)Nc1nccs1	20%	0%	-3%	3%	-1%	15%
CCOC(=O)c1c(C)[nH]c(C(=O)N2CCN(CC)CC2)c1C	.	2%	15%	-2%	0%	-1%
Cc1c(CCC(=O)N2CCC(C(=O)O)CC2)c(=O)oc2cc3oc4c(c3cc12)CCCC4	.	0%	24%	0%	11µM*	5%
Cc1ccc(NC(=O)CN(C)C(=O)c2ccc(NS(=O)(=O)c3ccc4[nH]c(=O)[nH]c4c3)cc2)cc1	.	1%	23%	5%	.	-2%
CCc1nc2c(sc3nc4c(cc32)COC(C)(C)C4)c(=O)n1CCN(CC)CC	-13%	4%	?	-4%	2%	-8%
CCOC(=O)C1NN=C(C(=O)c2ccccc2)C1c1ccc(OC)cc1 (stereo not given)	-18%	-1%	-13%	1%	-5%	-2%
Cc1ccc(-n2[nH]c(C)c(/C=C3/C=Nc4ccccc43)c2=O)cc1C	18µM*	12%	?	16%	-2%	-1%
Cc1cc(OCc2nc3ccccc3s2)ccc1N	.	2.9µM*	?	1µM*	1.5µM*	0.56µM*
COc1ccc(S(=O)(=O)CCc2nc3ccccc3s2)cc1	0%	-7%	-6%	2%	1%	-11%
Cc1[nH]n(-c2ccccc2)c(=O)c1/C=N/N(C)c1ccccc1	-19%	-5%	7%	0%	?	-3%
CN(C)S(=O)(=O)c1cccc(NC(=S)N/N=C/c2ccc(O)c(O)c2O)c1	.	-17%	16µM*	-4%	13µM*	-4%
O=S(=O)(c1ccc(NC(=S)NCCC(c2ccccc2)c2ccccc2)cc1)N1CCOCC1	-55%	-3%	18µM*	-2%	0%	-2%
CCCSc1nnc(NC(=O)c2ccco2)s1	11µM*	?	?	29%	?	?
COc1ccc(CCNS(=O)(=O)c2ccc(Br)s2)cc1	.	26%	?	25%	?	27%
SMILES	SMN2 splice enh	ELG1 genotoxic	ELG1 repair inh	NPC1 prom act	FLuc modulator	Rab9 promoter act
O=C(Nc1ccc(C(=O)OCc2cc(=O)n3c4c(sc3n2)CCCC4)cc1)c1ccccc1	.	.	.	.	-10%	.
COc1ccccc1C(=O)NCC(c1cccnc1)N1CCc2ccccc2C1 (stereo not given)	.	.	.	.	2.7µM*	.
COC(=O)c1ccc(NC(=O)c2cccc(N3C(=O)CCC3=O)c2)cc1	.	0%	1%	0%	?	-6%
CCCc1nc2ccccc2c(C(=O)OCC(=O)Nc2cccc(S(=O)(=O)N3CCOCC3)c2)c1CC	-29%	-8%	26µM*	-3%	1%	0%
CC(=O)N/C(=C\c1cccs1)C(=O)O	-14%	0%	-4%	-3%	-1%	2%
O=C(CSc1nnc2ccc3ccccc3n12)Nc1ccccc1Cl	.	.	.	.	17µM*	.
CC(=O)c1cccc(NC(=O)Nc2ccccc2)c1	.	2%	?	25%	12µM*	16%
O=C(Nc1ccccc1F)c1ccc(CSc2ccccc2)o1	19%	?	?	15%	17µM*	17%
Cc1cc(-c2n[nH]c(=S)n2/N=C/c2ccccc2[N+](=O)[O-])n[nH]1	-14%	2%	?	-1%	1%	1%
Cc1ccc(Oc2ccc(Cl)cc2N)cc1	11%	14%	?	20%	21µM*	16%
COc1ccc(Cc2nnc(Nc3ccc(C)cc3)o2)cc1OC	.	-7%	?	-27%	-16%	-28%
CCc1ccc(NC(=O)c2ccc3nc(N)sc3c2)cc1	?	?	?	?	12µM*	?
